Measured values reported in PubChem BioAssay AID623868 (Vanderbilt High Throughput Screening Facility, 2012).
Among all 2,100 compounds or so, about 760 (36%) were called active. These entries were drawn from the full list. A number with no mark means an inactive call.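 Rule for the calls: active = thallium-flux fluorescence traces judged by eye to show enhanced or reduced glutamate response, manual score 1 or -1, so both directions (some results past the limit were not filed as active); inactive = the rest, including fluorescent or raised-baseline compounds.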

Assay: non-GIRK thallium flux modulation in mGlu8 cells, confirmation, counter-screen for GIRK activator project, cell-based, HEK-293 rmGlu8, no GIRK (AID 623868);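 note: extra codes mark interference with 3 for fluorescent and 4 for baseline rise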
Conditions: thallium flux fluorescence, at 10 µM, actives lie on both sides, codes: 1 enhancer, -1 blocker, 0 none, thallium stimulus containing EC20 glutamate

| SMILES | manual score |
| --- | --- |
| CSc1nc(Sc2ccccc2)c2ccccc2n1 | 0 |
| O=C(c1ccc(Br)o1)N1CCN(c2ccc3nnc(-c4ccc(F)cc4)n3n2)CC1 | -1 (active) |
| CC(C)n1c(O)c(N=Nc2ccccn2)c2ccccc21 | 0 |
| Cc1ccc(C)c(N2CCN(C(=O)CCCOc3cc(=O)n(C)c4ccccc34)CC2)c1 | 0 |
| CC1(C)Cc2c(sc3[nH]c(=S)n(Cc4ccccc4)c(=O)c23)CO1 | 1 (active) |
| CCNC(=S)N/N=C1\C(=O)c2cccc3cccc1c23 | 1 (active) |
| S=C(Nc1ccc(Cl)cc1)c1nc2ccccc2[nH]1 | 1 (active) |
| Cc1cccc(S(=O)(=O)Nc2cccc3c2C(=O)c2ccccc2-3)c1 | 1 (active) |
| O=C(NCc1ccccc1)C(=O)Nc1nc(C23CC4CC(CC(C4)C2)C3)cs1 | 0 |
| CCc1c(C)sc(NC(=O)CCc2ccc(OC)cc2)c1C(N)=O | 0 |
| CC1(C)CC(=S)Nc2ccccc2S1 | 1 (active) |
| CCOC(=O)c1nn(-c2ccc(F)cc2)c(C)c1C(C)=O | 0 |
| CC1CCc2nn(CC(=O)N3CCN(C(=O)c4ccco4)CC3)cc2C1 (stereo not given) | 0 |
| COc1cc2c(C(=O)N3CCN(C4CCCCC4)CC3)cn(CC(C)C)c(=O)c2cc1OC | 0 |
| COc1ccc(/C=N/n2c(-c3cccs3)n[nH]c2=S)cc1 | 1 (active) |
| CC(=O)c1c(C)[nH]c(C(=O)COc2cc(C)cc(C)c2)c1C | 0 |
| O=C1NC(=O)/C(=C\c2ccccc2Oc2ccc(F)c(F)c2)S1 | 0 |
| CC1CCC/C(=N\NC(=O)COc2ccc(Cl)cc2Cl)C1 (stereo not given) | 0 |
| COC(=O)c1ccc(NC(=S)NC(=O)c2c(Cl)cnn2C)cc1 | 1 (active) |
| Fc1cccc2sc(Nc3nc4cc5c(cc4s3)OCO5)nc12 | 0 |
| CCC(C)(C)NC(=O)C(c1ccc(F)cc1)N(Cc1ccco1)C(=O)c1cnccn1 (stereo not given) | 0 |
| CCc1ccc(C(=O)OCC(=O)Nc2cccc(S(=O)(=O)NC3=NCCCCC3)c2)cc1 | 0 |
| CC(C)(C)c1nnc(N/N=C/c2ccccc2)n(N)c1=O | 0 |
| COc1cccc(NC(=O)CC2COc3ccccc3O2)c1 (stereo not given) | 0 |

| SMILES | manual score |
| --- | --- |
| CNC(=S)N/N=C/c1ccc(C(C)C)cc1 | 1 (active) |
| N=c1c2c(ncn1CCN1CCOCC1)Oc1ccc3ccccc3c1C2c1ccccc1 (stereo not given) | 0 |
| O=C(COc1ccccc1)NC(=S)Nc1ccc2c(c1)Cc1ccccc1-2 | 0 |
| C/C(=N\NC(=S)NCCc1ccccc1)c1cccs1 | 3 |
| O=C(/C=C/c1ccccc1)NC(NC(=S)Nc1cccc(O)c1)C(Cl)(Cl)Cl (stereo not given) | 3 |
| N#C/C(=C\c1ccc(N2CCOCC2)o1)c1nc2ccccc2[nH]1 | 3 |
| COC(=O)c1ccccc1NC(=S)NC(NC(=O)c1ccccc1[N+](=O)[O-])C(Cl)(Cl)Cl (stereo not given) | 1 (active) |
| O=[n+]1c2c(n([O-])c3cc(F)c(N4CCCC4)cc31)CCC2 | 3 |
| O=C(NNC(=S)Nc1ccccc1)c1cccc(Br)c1 | 1 (active) |
| CCOC(=O)N1CCN(C(=O)CN(Cc2ccccc2)S(=O)(=O)c2ccc(OC)c(C)c2)CC1 | 0 |
| O=C(/C=C/c1cccs1)NC(=S)NNC(=O)Cc1cccs1 | 1 (active) |
| CN(C1CCCCC1)S(=O)(=O)c1ccc(NC(=S)NC(=O)c2cccs2)cc1 | 1 (active) |
| S=C1NC2=C(CCCC2)C2(CCCCC2)N1 | 0 |
| Cc1ccc(N=Cc2cc3c(cc2O)OC(N)=C(C#N)C3c2ccccc2)cc1 (stereo not given) | -1 (active) |
| O=C(CNC(=S)NC(=O)c1ccco1)c1ccccc1 | 1 (active) |
| Cc1ccc(CNC(=O)Cc2csc(Nc3nc(=S)[nH]c4ccccc34)n2)cc1 | 1 (active) |
| CC(C)c1nc(N2CCN(C(=O)c3ccccc3)CC2)c(C#N)c2c1COC(C)(C)C2 | 0 |
| CCOc1ccc(-c2nc(-c3ccc(OC)c(OC)c3)no2)cc1OCC | 0 |
| CCC(C(=O)OCC(=O)Nc1ccc(Cl)c(S(=O)(=O)N(C)C)c1)c1ccccc1 (stereo not given) | 0 |
| CCSc1nnc(NC(=O)NC(CC)(C(F)(F)F)C(F)(F)F)s1 | 0 |
| CCNC(=S)Nc1nc2c(cc1C(=O)OCC)CCCC2 | 1 (active) |
| COC(=O)c1c(NC(=S)NC(=O)c2ccco2)sc2c1CCCC2 | 0 |
| CC(=O)c1c(N2CCCC2)[nH]c(-c2ccccc2)nc1=S | 1 (active) |
| CCC(CC)c1nnc(NC(=O)C2COc3ccccc3O2)s1 (stereo not given) | 0 |

| SMILES | manual score |
| --- | --- |
| COc1ccc(NC(=S)NC(NC(=O)/C=C/c2ccccc2)C(Cl)(Cl)Cl)cc1 (stereo not given) | 0 |
| O=C(NNS(=O)(=O)c1ccccc1F)c1cccc(S(=O)(=O)N2CCOCC2)c1 | 0 |
| C=CCOc1ccc(/C(O)=C2/C(=O)C(=O)N(CCCN3CCOCC3)C2c2ccccc2)cc1 (stereo not given) | 0 |
| Cc1nn(CC(=O)Nc2ccc(Cl)c(S(=O)(=O)N(C)C)c2)c(C)c1[N+](=O)[O-] | 0 |
| CC1CCN(c2c([N+](=O)[O-])c(=O)oc3ccccc23)CC1 | 0 |
| CC(Cc1cccs1)NC(=O)Nc1ccc(Cl)cc1 (stereo not given) | 0 |
| COc1cc2cnncc2cc1OC | 0 |
| CCOc1ccc(C(C)=O)cc1N1C(=O)C2C(C1=O)C1C=CC2C12CC2 (stereo not given) | 0 |
| CC1CCCC(NC(=S)NC(=O)c2cncc(Br)c2)C1C (stereo not given) | 1 (active) |
| O=C(NC(=S)Nc1ccc2c(c1)OCO2)c1ccccc1 | 1 (active) |
| O=P(CCCCCCCCCP(=O)(c1ccccc1)c1ccccc1)(c1ccccc1)c1ccccc1 | -0.5 |
| S=C(NCCc1ccccc1)Nc1ccc(Cl)cc1Cl | 0 |
| O=C(c1ccco1)N1CCN(c2ncnc3scc(-c4cccs4)c23)CC1 | 0 |
| CCOc1cc(C(=O)NCc2ccncc2)cc(OCC)c1OCC | 0 |
| CC1CCc2c(sc(NS(=O)(=O)c3ccccc3)c2C(=O)OC(C)C)C1 (stereo not given) | 1 (active) |
| CN(C)S(=O)(=O)c1cc(NC(=O)COC(=O)c2ccc3c(c2)OCO3)ccc1Cl | 0 |
| Oc1[nH]c2c(Cl)cc(Cl)cc2c1N=NC(=S)NCC1CCCO1 (stereo not given) | 1 (active) |
| Cc1ccccc1C(=O)NNC(=S)NC(=O)c1ccc(Cl)cc1Cl | 1 (active) |
| CO/N=C(\Cn1ncc(N2CCCC2)c(Br)c1=O)c1ccc(Cl)cc1 | 0 |
| Cc1[nH]n(-c2ccc(F)cc2)c(=O)c1/C=N/c1sc2c(c1C#N)CCCC2 | 3 |
| CC1=NN(C(N)=S)C(=O)C1N=Nc1ccc(C)cc1C (stereo not given) | 1 (active) |
| COc1cc2c(cc1NC(=O)COc1ccccc1OC)oc1ccccc12 | 0 |
